Laboratory results reported in PubChem BioAssay (NCI).
This is part of a sample that, as a whole, favours compounds with a hit. Of some 83,000 tested, about 20% had one in any assay.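 Note: values are percent growth. 100 is the growth of untreated cells, values between 100 and 0 indicate rising inhibition; between -100 and 0 indicates cell death.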 A number with no mark means an inactive call. Calls of active or inactive are those of the source.

system: A498 renal; experiment: NCI-60 one-dose screen, 48 h (100 = growth as untreated, 0 = no growth, -100 = all killed); conditions: 10 µM unless noted
Method: Growth inhibition of the A498 human tumor cell line is measured as a screen for anti-cancer activity. Cells are grown in 96 well plates and exposed to the test compound for 48 hours. Compounds are tested at a single concentration, which is 10^-5 M for most compounds. The reported endpoint is percent growth (GI% or GIPRCNT), where numbers from 0 - 100% represent growth inhibition, and numbers from -100% - 0 represent cell death. For example, a value of 40 represents 60% growth inhibition. A value of 0 means no net growth occurred over the course of the experiment. A value of -40 indicates 40% of cells at the beginning of the experiment died by the end of the experiment. A value of -100 means all cells are dead at the end of the experiment.
NCI-60 Human Tumor Cell Lines Screen was performed using the standard one-dose NCI protocol, which is described in more detail at https://dtp.cancer.gov/discovery_development/nci-60/default.htm.
Compounds with GIPRCNT values below 10 were considered active. Activity score was based on GIPRCNT using the following formula: […]
Score is 0 for GIPRCNT values of 100 or above, 50 for GIPRCNT values of 0, and 100 for GIPRCNT values of -100.

| SMILES | growth |
| --- | --- |
| O=[N+]([O-])c1cccc(/C=N\Nc2ccccc2)c1 | 101% |
| c1ccc2[nH]c(-c3ccc(Nc4nc(N5CCCCC5)nc(N5CCOCC5)n4)cc3)nc2c1 | -28.6% (active) |
| NCCn1cc(-c2nc(-c3c[nH]c4ncccc34)cs2)c2cc(Br)ccc21 | 93.6% |
| COc1cc(NC(C)CN(CC(C)C)C(C)C)c2ncccc2c1 (stereo not given) | 97.6% |
| OCC12CCCC(CO)(COC1)C2O (stereo not given) | 97.9% |
| COc1cnc2c(c1)C(=O)c1c-2n(CCCNCCN2CCOCC2)c(=O)c2cc([N+](=O)[O-])ccc12 | -86.7% (active) |
| CCCCCCCC(=O)SCC/C=C/[C@@H]1CC(=O)NCc2cccc(n2)CN(Cc2ccc(Cl)cc2)CC(=O)N[C@@H](C(C)C)C(=O)O1 | -54% (active) |
| COC(=O)C(Cc1ccccc1)n1cc(COc2nc(Cl)nc(Nc3ccc(Cl)cc3)n2)nn1 (stereo not given) | 61.6% |
| COc1ccc(NC(=S)N/N=C/c2ccccc2SSCCC(=O)OC[C@H]2O[C@H](O)[C@H](O)[C@@H](O)[C@@H]2O)cc1 | 93.4% |
| COc1ccc(-c2cc(-c3cccs3)n(N=O)c(=O)c2C#N)cc1 | 87.7% |
| NCCn1cc(-c2nc(-c3c[nH]c4ncccc34)cs2)c2ccccc21 | 88.2% |
| COc1ccc2c(c1)C(Br)=C(CCO)C2c1ccccc1 (stereo not given) | 35.6% |
| COc1c(N)c2c(c([N+](=O)[O-])c1OC)C(=O)OC2 | 104% |
| CC(C)(C)c1cc(-n2c(-c3ccc(Cl)cc3)nc3cc(C(=O)Nc4ccc(Cl)cc4)ccc32)n[nH]1 | 48% |
| CCCCCCCCNc1cccc2c1C(=O)c1ccccc1C2=O | 81.1% |
| COc1ccc2c(c1)C/C(=C\c1cc(-c3ccc4c(c3)OCO4)n[nH]1)C2=O | 85.5% |
| Cc1cc(N2CCN(C)CC2)nc(N(CCNc2ccnc3cc(Cl)ccc23)Cc2ccco2)n1 | 73.4% |
| COc1ccc(OC)c(-c2c(C#N)c(-c3ccco3)nc3c2c(-c2ccccc2)nn3-c2ccccc2)c1 | 98.5% |
| CC1(C)CC[C@]2(CO)CC[C@]3(C)C(=CC[C@@H]4[C@@]5(C)CC[C@H](NCO)C(C)(C)[C@@H]5CC[C@]43C)[C@@H]2C1 | 84.2% |
| Clc1ccccc1-c1nc(Nc2nc3ccccc3s2)nc(C(Cl)(Cl)Cl)n1 | 58.3% |

| SMILES | growth |
| --- | --- |
| COc1ccc(C2NC(=O)Nc3ccccc32)c(OC)c1 (stereo not given) | 105% |
| N#CC1=C(N)Oc2c(c(N)nn2-c2ccccc2)C1c1ccc(Cl)cc1 (stereo not given) | 97.8% |
| Nc1c(C(=O)Nc2c(Cl)cccc2Cl)sc2nc3c(cc12)C(=O)CCC3 | 2.03% (active) |
| COCCNC1=C(Cl)C(=O)c2ccccc2C1=O | 81.3% |
| OCC1OC(n2cnc3c(Cl)ncnc32)CC1O (stereo not given) | 106% |
| Nc1c2c(nc3ccc(Cl)cc13)CC(c1ccccc1)CC2=O (stereo not given) | 49.3% |
| Cn1cc(-c2csc(-c3cn(CCN)c4ccc(F)cc34)n2)c2cccnc21 | 82.4% |
| Cn1cc(-c2nc(-c3cn(C)c4ncccc34)cs2)c2ccccc21 | 45.4% |
| COc1ccc(C2(Cl)c3ccccc3N(c3ccccc3)c3ccccc32)cc1 | -26.5% (active) |
| OCCNc1nc(Nc2ccc(Cl)c(Cl)c2)nc2ccccc12 | 47% |
| COc1ccc2c(c1)c(-c1nc(-c3c[nH]c4ncccc34)cs1)cn2CCCN1CCCCC1 | 66.1% |
| C/C(=N\Nc1ccc2ccccc2n1)c1ccccn1 | 11.1% |
| Cc1ccc(C)c2c1CCC2C(C)C (stereo not given) | 110% |
| COc1ccccc1CNc1nc(N)nc2[nH]c3ccc(O)cc3c12 | 28% |
| Nc1c(C(=O)Nc2cccc(Br)c2)sc2nc3c(cc12)C(=O)CCC3 | -3.99% (active) |
| Clc1cc(Cl)cc(Nc2ccc3c(OCCCN4CCOCC4)cccc3n2)c1 | 59.8% |
| Cc1cc(C)nc(NC(N)=NCCc2ccccc2)n1 | 86.9% |
| CCCCN1CCCCn2c1nc1c2c(=O)n(C)c(=O)n1C | 96.3% |
| Cc1[c-]onc1C.Cc1[c-]onc1C.[Ag].[Ag].[NH-]S(=O)(=O)c1ccc(N=Nc2cc(N=Nc3ccc(S([NH-])(=O)=O)cc3)c3c(NC(=O)C(Cl)Cl)cccc3c2OC(=O)C(Cl)Cl)cc1 | 98.6% |
| N#C/C(=C\c1ccc(-c2ccc(Br)cc2)o1)c1nc(-c2cccs2)cs1 | 99% |
